Measurements published in PubChem BioAssay (NCATS).
Results filed as inconclusive are left out. Values without a mark were called inactive. Active and inactive are the calls of the source. The call rests on the fitted dose curve; in most records, active means well fitted cell-killing curve with a large enough effect; inconclusive means small, poorly fitted or top-dose-only effect, or effect the other way; inactive means no such curve, though single readings can be large or run the other way.

Experiment: Quantitative High-Throughput drug screen in 47 multiple myeloma cell lines against the NCATS MIPE library collection: AMO1_DSMZ cell viability assay (AID 1918927; further: nearly all actives have a fitted effect of over 30% in size)
Conditions: AMO1 myeloma cells viability, CellTiter-Glo ATP luminescence, 48 h; series mostly up to 45.8 µM; viability, % of DMSO: at the top concentration
Excerpt: PI: Beverly A. Mock Ph.D.
Laboratory of Cancer Biology and Genetics,
Center for Cancer Research, National Cancer Institute,
National Institute of Health, Bethesda, Maryland
Drug resistance and disease progression are common in multiple myeloma (MM) patients, underscoring the need for new therapeutic combinations. […] We hypothesized that effective combinations would reduce MYC expression and enhance p16 activity. […] These preclinical data identify potentially useful drug combinations for evaluation in drug-resistant MM and reveal potential mechanisms of combined drug sensitivity.
Described herein is the primary MIPE qHTS used to cherrypick compounds. Validated compounds were then further tested for potential synergistic activiy.
[1] Peat TJ, Gaikwad SM, Dubois W, Gyabaah-Kessie N, Zhang S, Gorjifard S, Phyo Z, Andres M, Hughitt VK, Simpson RM, Miller MA, Girvin AT, Taylor A, Williams D, D'Antonio N, Zhang Y, Rajagopalan A, Flietner E, Wilson K, Zhang X, Shinn P, Klumpp-Thomas C, McKnight C, Itkin Z, Chen L, Kazandijian D, Zhang J, Michalowski AM, Simmons JK, Keats J, Thomas CJ, Mock BA. Drug combinations identified by high-throughput screening promote cell cycle transition and upregulate Smad pathways in myeloma. Cancer Lett. 2023 Aug 1;568:216284. doi: 10.1016/j.canlet.2023.216284. Epub 2023 Jun 24. PMID: 37356470; PMCID: PMC10408729.
SEQUENCE No. (e.g., 1, 2, 3, etc.); […] (e.g., Cells, Incubation, Reagent, etc.); VALUE and DESCRIPTION.
1; Cells; 5 uL; white, solid bottom 1536-well Greiner assay plate.
2; Compounds; 23 nL; Kalypsis pin tool (Wako USA) equipped with a 1536-well pin head to transfer to the assay plates.
3; Incubation; 48 hours; 37C incubation.
4; Reagent;5uL; CellTiter Glo (Promega).
5; Detector; 425V; Luminescence; Viewlux PerkinElmer.
NOTES (numbers refer to Sequence numbers above)
1. The cell-based screening methods employed in this study were like those previously published. Briefly, the corresponding myeloma cell lines were screened in 1,536-well plates with 500 cells, 5-uL per well for inhibition of cell viability (assessed by measuring ATP levels with CellTiterGlo).
2. NCATS MIPE 4.0 library of approved and investigational drugs were added using the Kalypsis pin tool. Wells treated with DMSO only for 100% viability and media only wells for 0% viability were used as controls.
3. The assay plates were covered and incubated for 48 hours in a 37C, 5% CO2 incubator with controlled humidity.
4. After 48 hours, CellTilter-GloTM luminescent substrate mix (Promega) reagent was added to the assay plate and plates we incubated for 5 min at room temperature.
5. Signal was measured as median relative luminescence units on a ViewLux (PerkinElmer) multiplate reader.
[1] Heske CM, Davis MI, Baumgart JT, Wilson K, Gormally MV, Chen L, Zhang X, Ceribelli M, Duveau DY, Guha R, Ferrer M, Arnaldez FI, Ji J, Tran HL, Zhang Y, Mendoza A, Helman LJ, Thomas CJ. Matrix Screen Identifies Synergistic Combination of PARP Inhibitors and Nicotinamide Phosphoribosyltransferase (NAMPT) Inhibitors in Ewing Sarcoma. Clin Cancer Res. 2017 Dec 1;23(23):7301-7311. doi: 10.1158/1078-0432.CCR-17-1121. Epub 2017 Sep 12. PMID: 28899971; PMCID: PMC6636827.
Potency means the concentration at half of the fitted maximal effect.

| Structure (SMILES) | viability, % of DMSO | Potency |
| --- | --- | --- |
| O=C(C=Cc1c(C(=O)O)[nH]c2cc(Cl)cc(Cl)c12)Nc1ccccc1 | 115% |  |
| COc1ccc(CC2c3cc(OC)c(OC)cc3CC[N+]2(C)CCC(=O)OCCCCCOC(=O)CC[N+]2(C)CCc3cc(OC)c(OC)cc3C2Cc2ccc(OC)c(OC)c2)cc1OC (stereo not given) | 97.7% [at 5.15 µM] |  |
| CCn1nnc2c(N3CCOCC3)nc(-c3ccc(NC(=O)Nc4ccc(C(=O)N5CCN(C)CC5)cc4)cc3)nc21 |  | 52.6 nM (active) |
| O=C(O)CO.[NH2-].[NH2-].[Pt+2] | 138% |  |
| Cn1c2cc(S(C)=O)sc2c2cnn(Cc3cccc(N)c3)c(=O)c21 (stereo not given) | 112% |  |
| COCCOc1ccc2c(c1)ncn2-c1ccc2cccc(N3CCC(N)CC3)c2n1 |  | 2090 nM (active) |
| Cc1ccc(S(=O)(=O)Nc2cc(Cl)ccc2C(=O)Nc2nc(-c3ccccc3)cs2)cc1 |  | 9350 nM (active) |
| CC(C)=CCCC(C)=CCCC(C)=CCSc1ccccc1C(=O)O |  | 4180 nM (active) |
| CC(C)(O)c1cc2nc(-c3cnc(N)nc3)nc(N3CCOCC3)c2s1 |  | 93.5 nM (active) |
| CCn1cc(-c2ccnc3[nH]c(-c4cccc(CN(C)C)c4)cc23)c(-c2ccc(NC(=O)N(C)C)cc2)n1 |  | 5260 nM (active) |
| COC(=O)[C@]12CCC(C)(C)C[C@@H]1[C@@H]1C(=O)C=C3[C@@]4(C)C=C(C#N)C(=O)C(C)(C)[C@@H]4CC[C@@]3(C)[C@]1(C)CC2 |  | 469 nM (active) |
| COc1ccc(C=Cc2cc(OC)c(OC)c(OC)c2)cc1O | 7.76% |  |
| O=C(O)c1ccc2cc(-c3ccc(O)c(C45CC6CC(CC(C6)C4)C5)c3)ccc2c1 |  | 1320 nM (active) |
| Cc1coc2c1C(=O)C(=O)c1c-2ccc2c1CCCC2(C)C |  | 20.9 nM (active) |
| CC(C)[C@H](C(=O)Nc1ccc(C(=O)NO)cc1)c1ccccc1 |  | 469 nM (active) |
| O=C(O)c1ccc2c(c1)nc(Nc1cccc(Cl)c1)c1ccncc12 |  | 5900 nM (active) |
| CC(C)(O)CCc1ccc(OCc2cc(-c3cccc(OC(F)F)c3)c3ncccc3c2)cc1 | 115% |  |
| CNC(=O)c1ccccc1Nc1nc(Nc2ccc(N3CCOCC3)cc2OC)ncc1Cl |  | 418 nM (active) |
| COc1cc(C(=O)N2CCC(N3CCN(C)CC3)CC2)ccc1Nc1ncc2c(n1)N(C)c1ccccc1C(=O)N2C |  | 2350 nM (active) |
| Cc1ccc(NC(=O)C2(c3ccc4c(c3)OC(F)(F)O4)CC2)nc1-c1cccc(C(=O)O)c1 |  | 52.6 nM (active) |

| Structure (SMILES) | viability, % of DMSO | Potency |
| --- | --- | --- |
| CC(C)(C)c1cnc(CSc2cnc(NC(=O)C3CCNCC3)s2)o1 |  | 1480 nM (active) |
| Nc1nc(Nc2ccc(S(N)(=O)=O)cc2)nn1C(=O)c1c(F)cccc1F |  | 2090 nM (active) |
| CC(C)CC(=O)Nc1n[nH]c2c1CN(C(=O)C1CCN(C)CC1)C2(C)C |  | 1660 nM (active) |
| COc1cccc2nc(-c3cccs3)nc(NN3C(=O)C=C(C)C3=O)c12 |  | 93.5 nM (active) |
| O=C(Nc1cc(C(F)(F)F)cc(C(F)(F)F)c1)c1cc(Cl)ccc1O |  | 235 nM (active) |
| O=C(NCCS(=O)(=O)c1ccc(C(F)(F)F)cn1)c1ccc(Cl)cc1 | 121% |  |
| COc1ccc(OC)c(-c2nnc3ccc(-c4ccc(OC)c(O[C@@H]5CCOC5)c4)nn23)c1 |  | 26400 nM (active) |
| Cc1[nH]nc2ccc(-c3cncc(OC[C@@H](N)Cc4ccccc4)c3)cc12 |  | 935 nM (active) |
| Cc1ccc(-c2ncn(-c3ccc(Nc4nccc(-c5cccc(N6CCOCC6)c5)n4)cc3)n2)cn1 |  | 132 nM (active) |
| CC[C@@]1(O)C(=O)OCc2c1cc1n(c2=O)Cc2cc3cc(O)ccc3nc2-1 |  | 74.3 nM (active) |
| Cc1c(NC(=O)OC[C@@H]2COCCN2)cn2ncnc(Nc3ccc4c(cnn4Cc4cccc(F)c4)c3)c12 |  | 3320 nM (active) |
| Cn1cc(-c2[nH]c3cc(NC(=O)[C@H](N)C4CCCCC4)cc4c3c2C=NNC4=O)cn1 |  | 2960 nM (active) |
| Cc1cn(-c2cc(NC(=O)c3ccc(C)c(Nc4nccc(-c5cccnc5)n4)c3)cc(C(F)(F)F)c2)cn1 | 123% |  |
| CC=CC1=C(C(=O)O)N2C(=O)[C@H](NC(=O)[C@H](N)c3ccc(O)cc3)[C@@H]2SC1 |  | 8330 nM (active) |
| CN(C)CC(C)(C)CNc1nn2c(-c3ccccc3)nnc2cc1C1CCC1 |  | 2960 nM (active) |
| COCCn1c2c([n+](Cc3cnccn3)c1C)C(=O)c1ccccc1C2=O |  | 52.6 nM (active) |
| COc1c(OCCCN2CCOCC2)ccc2c3n(c(=NC(=O)c4cnc(N)nc4)nc12)CCN3 |  | 512 nM (active) |
| Nc1ncnc2c1c(-c1cnc3[nH]ccc3c1)nn2C1CCCC1 |  | 662 nM (active) |
| CNC(=O)c1cc(Oc2ccc(NC(=O)Nc3cc(C(C)(C)C)nn3-c3ccc4ncccc4c3)c(F)c2)ccn1 |  | 7430 nM (active) |
| CC=C1NC(=O)[C@H]2CSSCCC=C[C@H](CC(=O)N[C@H](C(C)C)C(=O)N2)OC(=O)[C@H](C(C)C)NC1=O |  | 14.8 nM (active) |
